Experimental data from PubChem BioAssay AID2384 (Southern Research Specialized Biocontainment Screening …, 2010).
Out of some 2,300 compounds screened, about 1,100 (48%) were called active. So high a share suggests a set chosen from earlier hits. This is one part of the list. Results with a measured potency or affinity are listed apart. A number with no mark means an inactive call. No rule for the calls is given here.

Assay: inhibitors in S. typhi counter-screen strain, dose response, counter-screen for PhoP regulon inhibitor project, fluorescence, 4 h (AID 2384)
Conditions: S. typhi GFP reporter counter-screen; series mostly up to 150 µM; inhibition: at the top concentration

Row | Structure (SMILES) | inhibition [%]
1 | CC(C)[C@H](NC(=O)c1ccccc1Cl)C(=O)Nc1nc(-c2ccccn2)cs1 | 6.8
2 | O=C(Nc1ccncc1)c1cc(-c2ccccn2)nc2ccccc12 | 3.75
3 | Cn1cc(S(=O)(=O)Nc2ccc(OC(F)(F)F)cc2)c(=O)n(C)c1=O | 2.31
4 | CC(C)NC(=O)CN1CCN(Cc2nc(C(c3ccccc3)c3ccccc3)no2)CC1 | 9.52
5 | CCN1CCN(C(=O)Cc2coc3cc(C)cc(C)c23)CC1 | 6.4
6 | O=C(O)c1cc2cc(F)ccc2[nH]1 | -16.8
7 | CCN1CCN(C(=O)/C=C/c2cccc(Cl)c2)CC1 | 38.5
8 | COc1c(C(=O)N2CCCC2)ccc2ccccc12 | -8.29
9 | COc1ccc2c(C(=O)CCl)c[nH]c2c1 | 2.29
10 | Cc1c(Cl)cccc1NC(=O)C1CCN(S(C)(=O)=O)CC1 | -31.6
11 | COc1cccc(OC)c1C(=O)Nc1ccc(N2CCN(S(C)(=O)=O)CC2)cc1 | 16.1
12 | COCc1ccc(C(=O)Nc2ccc(C(=O)O)cc2)o1 | 33.9
13 | CCOC(=O)Cc1[nH]nc2c1C(c1ccoc1)C(C#N)=C(N)O2 (centres undefined) | 16.3
14 | O=C1c2ccccc2C(=O)C1(CO)c1ccc(OC(F)F)cc1 | 10.6
15 | O=c1c2ccccc2nc(-c2cccc(Cl)c2)n1O | 18.7
16 | COc1ccc(C(=O)O/N=C2\C(=O)N(C)c3ccccc32)cc1 | -11.3
17 | CC(=O)NCCn1c(SCc2ccccc2C)nc2ccccc2c1=O | -10.7
18 | Cc1nc(SCC(=O)N2c3ccccc3Sc3ccccc32)n[nH]1 | -16.7
19 | Cc1ccn2cc(C(=O)Nc3nnc(C)s3)nc2c1 | -9.14
20 | Cc1cccc(N/N=C/c2ccc(O)c(O)c2O)c1 | 38.9
21 | O=C(NCCO)C(=O)c1c(-c2ccc(Cl)cc2)cc2ccccn12 | -15.4
22 | CC(C)c1ccc(C2C(C#N)=C(N)Oc3c2oc(CO)cc3=O)cc1 (centres undefined) | -1.23
23 | CCN(CC)CCNC(=O)c1cccc(NC(=O)C(=O)c2cc(Br)ccc2NC(C)=O)c1 | -5.6
24 | COc1ccc(NS(=O)(=O)c2cccc(NC(=O)c3ccccn3)c2)cc1 | -6.56
25 | O=C(NC(=C(Cl)Cl)S(=O)(=O)c1ccc(Cl)cc1)c1ccccc1 | -8.31

Row | Structure (SMILES) | inhibition [%]
26 | O=C(CCl)Nc1nccs1 | 28.1
27 | O=C(NCc1cccnc1)c1ccc(Cl)cc1[N+](=O)[O-] | -24.5
28 | O=C(Nc1ccccc1)Nc1cccc(Cl)c1 | 14.8
29 | CCCN1C(=O)c2ccc(C(=O)Nc3nccs3)cc2C1=O | -20.2
30 | Nc1ccc(S(=O)(=O)Nc2nccs2)cc1 | -15.3
31 | O=C(NCc1ccco1)c1ccc2c(c1)N(Cc1ccccc1)CCS2 | -4.41
32 | CN1C(=O)/C(=C/c2cccc(Cl)c2)Sc2ccc(C(=O)N3CCCC3)cc21 | 3.12
33 | O=C(COC(=O)/C=C/c1cccc(C(F)(F)F)c1)NCc1ccccc1 | -4.38
34 | CCC(=O)Nc1nc(C)c(C(=O)N2CCCCC2)s1 | 9.2
35 | O=C1c2ccccc2C(=O)N1CCC(c1ccccc1)c1ccco1 (centres undefined) | -5.55
36 | CCc1ccccc1NC(=O)c1onc(C)c1Cl | -5.45
37 | CC1(C)CC(=O)C2=C(C1)N(c1ccc(F)cc1)C(=O)CC2c1ccsc1 (centres undefined) | -21.1
38 | CCc1cc(CNC(=O)C2CCC(=O)N(Cc3cccc(F)c3)C2)on1 (centres undefined) | -24.2
39 | Fc1ccccc1CSc1ccc(-c2ccco2)nn1 | -12.9
40 | COc1cccc(NC(=O)CSc2nncn2-c2ccccn2)c1 | -7.4
41 | CCCCn1c(NCc2ccccc2NS(=O)(=O)c2ccc(C)cc2)nc2ccccc21 | -17.6
42 | Cc1cccc(S(=O)(=O)c2c(N)n(/N=C/c3ccccc3)c3nc4ccccc4nc23)c1 | 8.36
43 | N#CCCn1c2ccccc2c2nc3ccccc3nc21 | -2.6
44 | CCN1CCN(c2nc3ccccc3nc2C(C#N)S(=O)(=O)c2ccc(C)cc2)CC1 (centres undefined) | 16.5
45 | CCCN(CCC)c1nc(C)cc(C(C#N)c2nc3ccccc3o2)n1 (centres undefined) | -11.1
46 | CS(=O)(=O)c1cnc2c(-c3ccsc3)cnn2c1N | 2.48
47 | CS(=O)(=O)c1cnc2c(-c3ccc(F)cc3)cnn2c1N | 5.15
48 | Cc1ccc(OCC(O)Cn2c(N)nc3c2c(=O)n(C)c(=O)n3C)cc1 (centres undefined) | 9.77
49 | C=C(C)Cn1c(-c2ccc(OC)cc2)nc2ccccc21 | -14.9
50 | CC(C)Cc1nc(N2CCOCC2)c(C#N)c2c1COC(C)(C)C2 | 9.96

Row | Structure (SMILES) | inhibition [%]
51 | C1CCC(n2nnnc2CN2CCN(C3CCCC3)CC2)CC1 | -17.6
52 | CCCCC(=O)Nc1ccc(F)c(Cl)c1 | 4.38
53 | CCN(CC)C(=O)C(=O)c1cn(CC(=O)N2CCc3ccccc3C2)c2ccccc12 | 14.3
54 | Cc1ccccc1-c1ncc(CN2CCN(C3CCCC3)C(CCO)C2)cn1 (centres undefined) | -17.2
55 | COc1cccc(/C=C/C(=O)c2cccc([N+](=O)[O-])c2)c1OC | 11
56 | COC(=O)c1cn(C(=O)c2ccco2)c2ccccc12 | 14.2
57 | O=C(On1c(-c2ccccc2)nc2ccccc2c1=O)c1ccco1 | 33.5
58 | COC(=O)c1ccc(OC(=O)c2cccnc2)cc1 | 16.5
59 | COc1ccc(N(C(=O)c2cccnc2)S(=O)(=O)c2cccc([N+](=O)[O-])c2)cc1 | -26
60 | CCNC(=O)c1ccc(C2SCC(=O)N2CCc2ccccc2)cc1 (centres undefined) | 16.3
61 | COc1ccc(C[C@H]2CN3C(=NC[C@H]3Cc3ccccc3)N2CCNC(=O)c2ccc(C)c(Br)c2)cc1 | 32.1
62 | CS(=O)(=O)N(CCc1ccccc1)CC(=O)Nc1ccc2c(c1)OCO2 | 12.9
63 | COc1ccc2c(C(=O)CN(C)C3CCCCC3)c[nH]c2c1 | 24.3
64 | Cc1ccc(NC(=O)CCNC(=O)c2ccccc2)cc1F | 22.2
65 | O=C(CSCc1ccccc1)Nc1cccc(C(=O)Nc2ccc(C(=O)O)cc2)c1 | 23.4
66 | Cc1ccnc(NC(=O)CCC(=O)N(CC(=O)NC2CCCCC2)C2CCCC2)c1 | -6.73
67 | CCN1CCN(CC(=O)Nc2ccc(C)c(Br)c2)CC1 | 28.8
68 | CN1C2=CC=CC=CC2=[N+](C)C12C=CC(=[N+]([O-])[O-])C=C2[N+](=O)[O-] (centres undefined) | 18.4
69 | Cc1cccc(/C(N)=N/OC(=O)N2CCOCC2)c1 | -7.33
70 | Cc1ccn2cc(-c3ccc4c(c3)NC(=O)CO4)nc2c1 | -22.3
71 | CC(C)n1cnnc1SCC(=O)Nc1ccc(Br)cc1F | -11.7
72 | N#Cc1ccc(-c2ccc(OCC(=O)NCCCN3CCCC3=O)cc2)cc1 | 29.4
73 | COc1ccc(-n2ncc3c(NCc4ccccn4)ncnc32)cc1 | -13.1
74 | C1=C(CCNc2ncnc3c2[nH]c2ccccc23)CCCC1 | 26.6
